Data on 40 compounds can be found in PubChem BioAssay (NCATS).

Inconclusive results are not listed. Unmarked numbers belong to inactive results. Active and inactive are the calls of the source. The call rests on the fitted dose curve; in most records, active means well fitted cell-killing curve with a large enough effect; inconclusive means small, poorly fitted or top-dose-only effect, or effect the other way; inactive means no such curve, though single readings can be large or run the other way.
Potency means the concentration at half of the fitted maximal effect.

The nature of the assay: Viability qHTS for spleen associated tyrosine kinase inhibitor (SYKi) drug resistant MV4-11 cells (AID 1963824). Further: nearly all actives have a fitted effect of over 35% in size. The settings on record: SYKi-resistant MV4-11 viability, CellTiter-Glo, 72 h; series mostly up to 45 µM; viability, % of control: at the top concentration. In short, it runs like this:
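SYK-inhibitor-resistant MV4-11 AML cells were seeded at 500 per well onto compound and cultured 72 hours (37 °C, 5% CO2). CellTiter-Glo was then added, and after 10 min at room temperature, luminescence gave viability.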
Turning to `C[C@]1(C(=O)Nc2ccc(F)nc2)CCCN1c1nc(Nc2cc(C3CC3)[nH]n2)c2cccn2n1`, the Potency is 1.64 µM (active). The same measure, in the same setting: to `CC[C@]1(O)C[C@H]2CN(CCC3C(=Nc4ccccc43)[C@@](C(=O)OC)(c3cc4c(cc3OC)N(C)[C@H]3[C@@](O)(C(N)=O)[C@H](O)[C@]5(CC)C=CCN6CC[C@]43[C@@H]65)C2)C1` (stereo not given in full) belongs 0.0366 µM (active). `CC1(C)CC[C@]2(C(=O)O[C@@H]3O[C@H](CO[C@@H]4O[C@H](CO)[C@@H](O)[C@H](O)[C@H]4O[C@@H]4O[C@H](CO)[C@@H](O)[C@H](O)[C@H]4O)[C@@H](O)[C@H](O[C@@H]4O[C@H](CO)[C@@H](O)[C@H](O)[C@H]4O)[C@H]3O)CC[C@]3(C)C(=CCC4[C@@]5(C)CC[C@@H](O)[C@@](C)(C(=O)O[C@@H]6O[C@H](CO)[C@@H](O)[C@H](O)[C@H]6O)C5CC[C@]43C)[C@@H]2C1` (stereo not given in full): the viability, % of control was 80.3% [at 9.25 µM]. As to `CC1(C)CCC(C)(C)c2cc([C@@H](O)C(=O)Nc3ccc(C(=O)O)cc3F)ccc21`, the Potency was 5.17 µM (active). For the compound `CC1CC(C(O)C(C)(C)O)OC2CC3(C)C4(C)CCC5C(C)(C)C(=O)CCC5(C)C4CCC3(O)C12O` (stereo not given), the Potency was 11.2 µM (active).

As to `O=C(/C=C/c1ccc(O)cc1)OC[C@@]1(O)C=C[C@@H]2C(C(=O)O)=CO[C@@H](O[C@@H]3O[C@H](CO)[C@@H](O)[C@H](O)[C@H]3O)[C@@H]21`, the “viability, % of control” value is 89.7% [at 17.3 µM].

As for `Nc1nc(-c2nn(Cc3ccccc3F)c3ncccc23)ncc1C1CC1`, the Potency is 1.32 µM (active). Still for that read-out and setting: to `C=CC(=O)Nc1cccc(Nc2nc(Nc3ccccc3)ncc2C)c1` belongs 0.651 µM (active); to `CC(=O)O[C@@H]1CC(C)=C2[C@H]1[C@H](C)CC[C@H]2/C=C(\C)C(=O)O`, 16.4 µM (active). Turning to `CC(=O)O[C@@H]1[C@H](O[C@@H]2OC[C@](O)(CO)[C@H]2O)[C@@H](O[C@@H]2O[C@@H](C)[C@H](O)[C@@H](O)[C@H]2O)[C@H](OC(=O)[C@]23CCC(C)(C)C[C@H]2C2=CCC4[C@@]5(C)C[C@H](O)[C@H](O[C@@H]6O[C@H](C(=O)O)[C@@H](O)[C@H](O)[C@H]6O)[C@@](C)(C(=O)O)C5CC[C@@]4(C)[C@]2(C)CC3)O[C@@H]1C` (stereo not given in full), the viability, % of control is 107% [at 9.25 µM].

As for `CC(=O)Nc1nc(C)c(-c2nc(N3CCCC(O)C3)no2)s1` (stereo not given), the Potency is 16.4 µM (active). On the same count and under the same terms, to `COc1ccc(Cl)cc1NC(=O)Nc1cc(C)nc2ccccc12` belongs 14.6 µM (active); to `O=C(c1ccccc1)c1ccc2nc(NC(=O)c3csc(C4CCN(c5ncnc6ccsc56)CC4)n3)[nH]c2c1`, 2.31 µM (active). On to `CC(=O)OC[C@@]12[C@H](O)C[C@@H](C)[C@]3(C[C@@H](c4ccoc4)OC3=O)[C@H]1C[C@H](O)C[C@]21CO1`, for which the “viability, % of control” value is 70.7% [at 17.3 µM].

`CC1OC(O[C@H]2CC[C@@]3(C)C(CC[C@]4(C)C3CC=C3C5CC(C)(C)CC[C@]5(C(=O)OC5OC(CO)C(OC6OCC(OC7OCC(O)C(O)C7O)C(O)C6O)C(O)C5O)CC[C@]34C)C2(C)C)C(O)C(O)C1OC1OC(CO)C(O)C(OC2OC(CO)C(O)C(O)C2O)C1O` (stereo not given in full): the viability, % of control was 62.2% [at 9.25 µM]. Still for that read-out and setting: to `CCN(CC)CCOC(=O)C(Cc1cccc2ccccc12)CC1CCCO1` (stereo not given) belongs 81.5%. As to `O=C(CNC(=O)c1cccc(C(F)(F)F)c1)N[C@@H]1CCN(Cc2ccc(Cl)cc2)C1`, the Potency was 23.1 µM (active). On the same count and under the same terms, to `CCN(CC)CCNC(=O)c1c(C)[nH]c(/C=C2\C(=O)Nc3ccc(Cl)cc32)c1C` belongs 0.0146 µM (active).

Turning to `C=C1C(OC2OC(CO)C(O)C(O)C2O)CC2C(C)(C)C(O)CCC2(C)C1CC/C(C)=C\COC(=O)CC(=O)O` (stereo not given), the Potency is 5.44 µM (active).

Consider `COCC(c1ccc(C(F)(F)F)cc1)N1CCN(C2(C)CCN(C(=O)c3c(C)ncnc3C)CC2)CC1C` (stereo not given), for which the “viability, % of control” value is 76.1%. On to `O=c1cc(-c2ccccc2)oc2ccc(O)cc12`, for which the Potency was 14.6 µM (active). On the same count and under the same terms, then `CC(C)C[C@@H]1NC(=O)[C@@H]2C[C@@]34C[C@@H]5[C@@]6(C)CCCC(C)(C)C6CC[C@@]5(C)N(c5ccccc53)[C@H]4N2C1=O` (stereo not given in full), with 0.448 µM (active); and `CC#C[C@@H](CC(=O)O)c1ccc(OCc2ccc(CN3CCC4(C=Cc5ccccc54)CC3)s2)cc1`, with 11.6 µM (active). Take `OC[C@H]1O[C@@H](OCCc2ccccc2)[C@H](O[C@@H]2OC[C@](O)(CO)[C@H]2O)[C@@H](O)[C@@H]1O`: the “viability, % of control” value was 87.6% [at 17.3 µM]. On to `Clc1ccc2ncc(-c3cccc(NC4CCNC4)n3)n2c1` (stereo not given), for which the Potency was 0.0103 µM (active). As for `C/C=C(/COC(=O)/C(C)=C/C)C(=O)OC/C=C/c1ccc(OC)cc1`, the Potency is 12.8 µM (active). In the case of `C=C1C[C@@H]2CC[C@@]34C[C@H]5O[C@H]6[C@@H](O3)[C@H]3O[C@H](CC[C@@H]3O[C@H]6[C@H]5O4)CC(=O)C[C@@H]3[C@@H](OC)[C@@H](C[C@H](O)CN)O[C@H]3C[C@H]3O[C@@H](CC[C@@H]1O2)C[C@@H](C)C3=C`, the Potency is 0.0005 µM (active). `C=C1C(O)C(O)C2(CC3C(C)=CCC4C(C)(CO)CCCC34C)OC2C1O` (stereo not given): the “viability, % of control” value is 83.4%. For `CCNC(=O)Nc1ccc(-c2nc3c(c(N4CCOCC4C)n2)CCN(C2COC2)C3)cc1` (stereo not given), the Potency was 1.16 µM (active).

Turning to `CC(=O)C1=CCC2C3CC=C4CC(O)CC(O)C4(C)C3C(O)CC12C` (stereo not given), the Potency is 16.1 µM (active).

For the compound `CN(C)c1ccnc2sc3c(=O)n(N4CCCCCC4)cnc3c12`, the Potency was 20.6 µM (active). Turning to `CC(C)=CCC/C(C)=C/COCC1OC(n2ccc(=O)[nH]c2=O)C(O)C1O` (stereo not given), the Potency was 11.4 µM (active). In the case of `C[C@H](C(=O)NC1CCCC1)N(C(=O)Cn1nnc(-c2ccc3c(c2)OCO3)n1)C1CCCCC1`, the Potency was 2.91 µM (active). As to `C[C@@]12CC3(S(=O)(=O)O)OC(O1)[C@]1(COC(=O)c4ccccc4)[C@H]3C[C@]21O[C@@H]1O[C@H](CO)[C@@H](O)[C@H](O)[C@H]1O`, the “viability, % of control” value was 97.7% [at 17.3 µM].

On to `C[C@H]1CC[C@@]2(OC1)O[C@H]1CC3C4CC[C@H]5C[C@@H](O)CC[C@]5(C)C4CC(=O)[C@]3(C)[C@H]1[C@@H]2C` (stereo not given in full), for which the “viability, % of control” value is 65.6% [at 17.3 µM].

With `Cn1cc(C2=C(c3cn(CCCSC(=N)N)c4ccccc34)C(=O)NC2=O)c2ccccc21`, the Potency was 0.411 µM (active). Same read-out and setting: to `Nc1nc2cc(-c3ccc4ncc(C(=O)N5CCOCC5)n4c3)ccc2o1` belongs 10.5 µM (active); to `O=C(Nc1ccn(Cc2ccc(O)cc2C(F)(F)F)n1)c1c(F)cccc1F`, 13 µM (active). For the compound `CC(=O)OC(C)C(C)(O)C(=O)O[C@@H]1CC[C@]2(C)CC(=O)C(=C(C)C)C[C@H]2[C@]1(C)OC(C)=O` (stereo not given in full), the “viability, % of control” value was 92.1% [at 17.3 µM]. For `COc1c2c(c(C)c3c1C(=O)OC3)OC1(C)CC(O)C34OC(OC)(CC(O)C3(C)C1C2)OC4(C)C` (stereo not given), the Potency is 10 µM (active).
